Our source for the outcome and activity change, negative = inhibition values is PubChem BioAssay AID652040 (Broad Institute, 2013).

Measured potencies and affinities stand elsewhere. Values without a mark were called inactive. Activity calls are given as the source filed them.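 How the source made its calls: active means falling luciferase signal whose fitted half-maximal concentration is at most twice the top tested dose; inconclusive means flat inhibition between 30 and 70% or a poor curve fit; inactive means the rest.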

This assay is described as follows: off-target signal loss in HeLa-CEM21 co-culture – HeLa F-luc CTL cells, cherry-picked, counter-screen for HIV-1 Env fusion inhibitor project, dose response (AID 652040;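 further: 0% = median of neutral control wells and -100% = doxycycline 40 µg/mL wells; more negative values mean stronger loss of luciferase signal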). (In general: A counterscreen serves to expose hits that act by an unwanted route or on another target.)

For `O=C(NNS(=O)(=O)c1ccc(F)cc1F)C1Cc2c(ccc3ccccc23)O1` (centres undefined), the result was inactive.
Same read-out and setting: then `O=C(NCc1ccccc1)[C@@H]1CCCN1C(=O)[C@@H]1CCCN1C(=O)c1cccc2ccccc12`, with “inactive”; and `O=C(Nc1cccn(Cc2c(Cl)cccc2Cl)c1=O)c1ccc(Cl)cc1`, with “inactive”; and `CC(CCc1ccco1)NC(=O)CCc1nnc2ccc(NCc3ccccc3Cl)nn12` (centres undefined), with “inactive”.
As to `Cc1ccc(NC(=O)c2ccc(CN3CCc4ccccc4C3)cc2)cc1`, the compound was called inactive.
Take `COc1ccc2[nH]c3c(N4CCC(O)(c5cccc(C(F)(F)F)c5)CC4)ncnc3c2c1`: the outcome was inactive.
For the compound `CCCCOc1ccc(S(=O)(=O)Nc2cccnc2)cc1`, the compound was called inactive.
`O=C(c1ccc(Cl)s1)N1CCN(c2nc3ccccc3s2)CC1`: the compound was classed as inactive.
Turning to `CCOc1ccc(C(=O)C2CCN(CC(=O)Nc3ccccc3N3CCOCC3)CC2)cc1`, the compound was classed as inactive.
The same measure, in the same setting: for `CC1CN(S(=O)(=O)c2cc(C(=O)NCCC3=CCCCC3)ccc2Cl)CC(C)O1` (centres undefined) the value was “inactive”; for `Cc1cc2ncn(S(=O)(=O)N3CCCCC3)c2cc1C`, “inactive”.
On the same count and under the same terms, then `Cc1nc2ccc(NC(=O)c3ccc(Cl)c(S(=O)(=O)N(C)c4ccccc4)c3)cc2s1`, with “inactive”; and `O=C(Nc1nc(-c2ccc3c(c2)OCO3)cs1)c1ccncc1`, with “inactive”; and `O=C(c1cc(COc2cccc(C(F)(F)F)c2)on1)N1CCC(c2ccncc2)CC1`, with “inactive”.
The same measure, in the same setting: for `COc1ccccc1OCC(=O)c1[nH]c(C)c(C(C)=O)c1C` the value was “inactive”.
Take `CCOC(=O)C1CCCN(Cc2nc(N)nc(Nc3ccc(OC)cc3)n2)C1` (centres undefined): the compound was classed as inactive.
The same measure, in the same setting: for `COc1ccc(OCC(=O)Nc2ccccc2N2CCCCC2)cc1` the value was “inactive”; for `O=c1c2ccccc2nnn1CSc1nnc(COc2ccc(Cl)cc2)n1Cc1ccco1`, “inactive”.
The same measure, in the same setting: for `CCc1nnc(NC(=O)[C@@H](NC(=O)c2cccc(S(=O)(=O)N(CC)CC)c2)C(C)C)s1` the value was “inactive”; for `CCCCCn1c(C(C)NC(=O)CCC)nc2ccccc21` (centres undefined), “inactive”.
Still for that read-out and setting: for `COc1cccc(CNc2nc(NCc3ccccc3OC)nc3ccsc23)c1` the value was “inactive”; for `C=CCNc1nc2c(c(=O)n(C)c(=O)n2C)n1CCCCCC`, “inactive”; for `COc1ccc(/C=C/c2nc(S(=O)(=O)c3ccccc3)c(NCCCN(C)C)o2)cc1OC`, “inactive”.
As to `Cc1onc(-c2ccccc2)c1C(=O)NC(=S)NNC(=O)c1ccc(O)cc1`, the outcome was inactive.
Same read-out and setting: for `CS(=O)(=O)N1CCN(c2ccccc2NC(=O)C(c2ccccc2)c2ccccc2)CC1` the value was “inactive”; for `C=C(C)CN(CC)c1nc(N)c2c(N)nc3c(c2c1C#N)CC(=O)N3C12CC3CC(CC(C3)C1)C2`, “inactive”.
The same measure, in the same setting: for `CC(c1nc2ccccc2c(=O)[nH]1)N(C)CCOc1ccc(Cl)cc1` (centres undefined) the value was “inactive”; for `Clc1ccc2c(c1)C(C1=NCCN1)c1ccccc1CS2` (centres undefined), “inactive”.
On the same count and under the same terms, then `COc1ccc(NS(=O)(=O)c2cccc(C(=O)NNC(=O)CNC(=O)c3ccc(C)cc3)c2)cc1`, with “inactive”; and `COc1cc(-c2c(-c3cc(OC)c(OC)c(OC)c3)noc2C)ccc1F`, with “inactive”; and `CCOc1ccccc1C(=O)NCC(=O)NNC(=O)CN(C)S(=O)(=O)c1ccc(Cl)cc1`, with “inactive”.
With `COc1ccc(CCNC(=O)C2CCCN(Cc3nc(-c4cccc(Cl)c4)oc3C)C2)cc1OC` (centres undefined), the outcome was inactive.
The same measure, in the same setting: for `COc1ccc(-c2cc(C3CCN(c4cc(Cl)nc(N)n4)CC3)[nH]n2)cc1` the value was “inactive”; for `Cc1sc2ncnc(N3CCN(S(=O)(=O)c4ccc(Br)cc4)CC3)c2c1C`, “inactive”; for `Clc1ccc2c(c1)C1=C(C(c3ccncc3)O2)C(c2ccc(Br)cc2)n2ncnc2N1` (centres undefined), “inactive”.
`CC1CCC(C(C)C)C(OC(=O)Cn2c(-c3ccc(Cl)cc3)[n+](C)c3ccccc32)C1` (centres undefined): the activity change, negative = inhibition was 55.5% [at 8 µM].
Regarding `COc1ccccc1CN(C)C(=O)CN1CCN(C(=O)c2cccs2)CC1`, the outcome was inactive.
The same measure, in the same setting: for `COc1ccc(NC(=O)CN2CCC(C(N)=O)(N3CCCCC3)CC2)cc1` the value was “inactive”.
Same read-out and setting: for `CN(C(=O)c1cccc(NC(=O)Cc2cccc(NC(=O)C3CCCN(C(=O)C4CCC4)C3)c2)c1)C1CCC1` (centres undefined) the value was “inactive”.
